Activity calls are given as the source filed them. How the source made its calls: active means hit-call score of the fitted dose curve at least 0.9, where 1 is the maximum; inactive means score below 0.9.
Key:
[1] = CEETOX_H295R_OHPREG: CeeTox H295R High-throughput Steroidogenesis Assay for OH-Pregnenolone (OHPREG) (AID 2283434); details: actives raise or lower the signal
How it was run: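 Readout: HPLC-MS/MS of 17alpha-hydroxypregnenolone in medium after 48 h chemical exposure of H295R cells pretreated with forskolin. Values fitted bidirectionally relative to DMSO; chemicals reducing viability to 20–70% were retested after 10-fold dilution.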

[2] = CEETOX_H295R_OHPROG: CeeTox H295R High-throughput Steroidogenesis Assay for OH-Progesterone (OHPROG) (AID 2283435); details: actives raise or lower the signal;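 on AC50: human adrenal H295R cells primed 48 h with 10 µM forskolin; 17alpha-hydroxyprogesterone secreted into medium measured by HPLC-MS/MS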
How it was run: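 Human adrenocortical H295R cells, passage 10 or lower, were treated with chemical for 48 h after forskolin priming, and hormone output in the medium was quantified by LC-MS/MS.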

[3] = read-out: Tumor necrosis factor receptor superfamily member 6 (Homo sapiens) (UniProt P25445); test: LTEA_HepaRG_FAS: Life Technologies and Expression Analysis (LTEA) Assay for Fas cell surface death receptor (FAS) using HepaRG (AID 2283447); details: mRNA level, 48 h; actives raise or lower the signal
How it was run: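 Differentiated human HepaRG cells, pre-cultured 48 h, were exposed in duplicate for 48 h to 8-point half-log concentrations (top 100 uM, 0.5% DMSO) in serum-free induction medium; FAS mRNA measured by qRT-PCR, normalized to ACTB/GAPDH/POLR2A, bidirectional fit versus DMSO.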

[4] = read-out: Fatty acid synthase (Homo sapiens) (UniProt P49327); test: LTEA_HepaRG_FASN: Life Technologies and Expression Analysis (LTEA) Assay for Fatty Acid Synthase (FASN) using HepaRG (AID 2283448); details: mRNA level, 48 h; actives raise or lower the signal
How it was run: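 In human HepaRG cultures, 48 h chemical exposure (up to 100 uM, 0.5% DMSO) preceded TaqMan qRT-PCR of FASN.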

[5] = read-out: Cyclin D2 (CCND2), CCND2 (gene 894); test: LTEA_HepaRG_CCND2: Life Technologies and Expression Analysis (LTEA) Assay for Cyclin D2 (CCND2) using HepaRG (AID 2283449); details: mRNA level, 48 h; actives raise or lower the signal;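 further: CCND2 transcript measured by TaqMan qRT-PCR and normalised to three housekeeping genes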
How it was run: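 In this HepaRG study, an eight-point concentration series (max 100 uM, 0.5% DMSO) is applied for 48 h. CCND2 mRNA change is derived by qRT-PCR normalised to ACTB, GAPDH and POLR2A.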

[6] = read-out: Cyclin Dependent Kinase Inhibitor 1A (CDKN1A), CDKN1A (gene 1026); test: LTEA_HepaRG_CDKN1A: Life Technologies and Expression Analysis (LTEA) Assay for Cyclin Dependent Kinase Inhibitor 1A (CDKN1A) using HepaRG (AID 2283450); details: mRNA level, 48 h; actives raise or lower the signal
How it was run: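 Gain or loss of CDKN1A transcript is scored by bidirectional fitting against 0.5% DMSO vehicle. Human HepaRG cultures receive chemicals for 48 h across an 8-point series peaking at 100 uM; expression comes from qRT-PCR.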

[7] = read-out: Cyclin D1 (CCND1), CCND1 (gene 595); test: LTEA_HepaRG_CCND1: Life Technologies and Expression Analysis (LTEA) Assay for Cyclin D1 (CCND1) using HepaRG (AID 2283451); details: mRNA level, 48 h; actives raise or lower the signal;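 on AC50: TaqMan qRT-PCR transcript level normalised to ACTB GAPDH and POLR2A housekeeping genes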
How it was run: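 Expression change is measured by qRT-PCR in HepaRG cells after 48 h treatment across eight concentrations topping at 100 uM, with duplicate wells and DMSO (0.5%) serving as baseline for bidirectional fitting.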

[8] = read-out: catalase (CAT), CAT (gene 847); test: LTEA_HepaRG_CAT: Life Technologies and Expression Analysis (LTEA) Assay for catalase (CAT) using HepaRG (AID 2283452); details: mRNA level, 48 h; actives raise or lower the signal;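 on AC50: TaqMan qRT-PCR signal normalized to ACTB GAPDH and POLR2A housekeeping genes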
How it was run: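 Differentiated HepaRG cells in serum-free induction medium were dosed 48 h in duplicate, eight half-log concentrations from 100 uM in 0.5% DMSO. Transcript measured by TaqMan qRT-PCR, normalised to ACTB/GAPDH/POLR2A, fitted bidirectionally against DMSO.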

[9] = read-out: flavin-containing dimethylaniline monooxygenases 3 (FMO3), FMO3 (gene 2328); test: LTEA_HepaRG_FMO3: Life Technologies and Expression Analysis (LTEA) Assay for flavin-containing dimethylaniline monooxygenases 3 (FMO3) using HepaRG (AID 2283453); details: mRNA level, 48 h; actives raise or lower the signal;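 on AC50: FMO3 transcript by TaqMan qRT-PCR normalized to ACTB GAPDH and POLR2A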
How it was run: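 Eight-point concentration-response in serum-free HepaRG cultures (top 100 uM, 0.5% DMSO, 48 h). Read-out: FMO3 mRNA level normalized to three endogenous control genes, fitted bidirectionally versus vehicle.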

[10] = read-out: Cytochrome P450 (CYP1A1), CYP1A1 (gene 1543); test: LTEA_HepaRG_CYP1A1: Life Technologies and Expression Analysis (LTEA) Assay for Cytochrome P450 (CYP1A1) using HepaRG (AID 2283454); details: mRNA level, 48 h; actives raise or lower the signal
How it was run: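 Using HepaRG cultures with 0.5% DMSO as vehicle, eight-concentration exposures (max 100 uM) lasted 48 h. Transcript levels were measured by TaqMan qRT-PCR and normalized to ACTB, GAPDH and POLR2A.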

[11] = read-out: CFLAR gene, CFLAR (gene 8837); test: LTEA_HepaRG_CFLAR: Life Technologies and Expression Analysis (LTEA) Assay for CFLAR gene using HepaRG (AID 2283455); details: mRNA level, 48 h; actives raise or lower the signal
How it was run: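 Gain- or loss-of-signal changes in CFLAR transcript were fitted bidirectionally relative to 0.5% DMSO. Cells (HepaRG, duplicate wells) were dosed for 48 h across eight half-log concentrations topping at 100 uM; quantitation by TaqMan qRT-PCR.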

[12] = read-out: Forkhead box O1 (FOXO1), FOXO1 (gene 2308); test: LTEA_HepaRG_FOXO1: Life Technologies and Expression Analysis (LTEA) Assay for Forkhead box O1 (FOXO1) using HepaRG (AID 2283456); details: mRNA level, 48 h; actives raise or lower the signal
How it was run: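 Using one lot of HepaRG hepatic cells kept in 0.5% DMSO, the team applied test chemicals in duplicate, half-log dilutions from 100 uM, for 48 h. Expression, normalised to ACTB/GAPDH/POLR2A, was compared with vehicle in either direction.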

[13] = read-out: growth arrest and DNA damage 45 (GADD45A), GADD45A (gene 1647); test: LTEA_HepaRG_GADD45A: Life Technologies and Expression Analysis (LTEA) Assay for growth arrest and DNA damage 45 (GADD45A) using HepaRG (AID 2283458); details: mRNA level, 48 h; actives raise or lower the signal
How it was run: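 Eight-point concentration-response in HepaRG cells: 48 h chemical exposure, 0.5% DMSO vehicle, top dose 100 uM. Normalized qRT-PCR mRNA readout with bidirectional fitting relative to DMSO.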

[14] = read-out: Forkhead box O3 (FOXO3), FOXO3 (gene 2309); test: LTEA_HepaRG_FOXO3: Life Technologies and Expression Analysis (LTEA) Assay for Forkhead box O3 (FOXO3) using HepaRG (AID 2283459); details: mRNA level, 48 h; actives raise or lower the signal
How it was run: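 Gene-expression endpoint: FOXO3 transcript level by qRT-PCR in HepaRG cultures treated 48 h with chemicals up to 100 uM (half-log, 0.5% DMSO vehicle).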

[15] = CEETOX_H295R_ESTRADIOL: CeeTox H295R High-throughput Steroidogenesis Assay for Estradiol (AID 2283440); details: actives raise or lower the signal;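 further: estradiol secreted into medium quantified by LC-MS/MS after dansyl derivatisation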
How it was run: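 Readout is estradiol in conditioned medium, quantified by reverse-phase HPLC-MS/MS against a 7-point standard curve. Cells: H295R, forskolin-stimulated, then dosed 48 h in 0.1% DMSO; activity fitted in both directions relative to DMSO.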

[16] = CEETOX_H295R_ESTRONE: CeeTox H295R High-throughput Steroidogenesis Assay for Estrone (AID 2283441); details: actives raise or lower the signal;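 further: estrone secreted into medium measured by LC-MS/MS after dansyl derivatization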;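 on AC50: human adrenal H295R cells prestimulated with forskolin for two days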
How it was run: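 Forskolin-stimulated H295R cells are treated 48 h with chemical, and estrone in the medium is measured by LC-MS/MS. Activity is fitted in both directions relative to DMSO controls, with chemicals diluted until MTT viability reaches at least 70%.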

[17] = CEETOX_H295R_CORTIC: CeeTox H295R High-throughput Steroidogenesis Assay for Corticosterone (CORTIC) (AID 2283437); details: actives raise or lower the signal;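 further: corticosterone secreted into medium quantified by mass spectrometry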
How it was run: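 Steps: seed H295R, adhere overnight; 10 uM forskolin 48 h; replace with chemical (0.1% DMSO) 48 h; extract medium with MTBE; quantify corticosterone by HPLC-MS/MS; score bidirectionally vs DMSO.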

[18] = CEETOX_H295R_CORTISOL: CeeTox H295R High-throughput Steroidogenesis Assay for Cortisol (AID 2283438); details: actives raise or lower the signal;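 further: cortisol secreted into medium quantified by LC-MS/MS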
How it was run: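 Steroidogenesis in H295R, per modified OECD 456: 48 h forskolin (10 uM), then 48 h exposure, 0.1% DMSO. Cortisol by extraction and tandem MS; viability by MTT (570/650 nm); cytotoxic chemicals diluted and re-tested.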

[19] = CEETOX_H295R_ANDR: CeeTox H295R High-throughput Steroidogenesis Assay for Androstenedione (ANDR) (AID 2283436); details: actives raise or lower the signal;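 further: human H295R adrenal cells exposed for 48 h with androstenedione measured in medium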
How it was run: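 Steroidogenesis in H295R adrenal cells after 48 h dosing; androstenedione quantified by LC-MS/MS, with DMSO as negative control and baseline for bidirectional curve fitting.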

[20] = CEETOX_H295R_TESTO: CeeTox H295R High-throughput Steroidogenesis Assay for Testosterone (TESTO) (AID 2283457); details: actives raise or lower the signal
How it was run: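 Steroidogenesis in H295R cells following OECD 456 with minor changes; 48 h exposure. Medium testosterone by HPLC-MS/MS, DMSO as baseline, with MTT viability run in parallel.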

Measured: AC50

Sequence of Fatty acid synthase (Homo sapiens) (P49327 whole entry, looked up): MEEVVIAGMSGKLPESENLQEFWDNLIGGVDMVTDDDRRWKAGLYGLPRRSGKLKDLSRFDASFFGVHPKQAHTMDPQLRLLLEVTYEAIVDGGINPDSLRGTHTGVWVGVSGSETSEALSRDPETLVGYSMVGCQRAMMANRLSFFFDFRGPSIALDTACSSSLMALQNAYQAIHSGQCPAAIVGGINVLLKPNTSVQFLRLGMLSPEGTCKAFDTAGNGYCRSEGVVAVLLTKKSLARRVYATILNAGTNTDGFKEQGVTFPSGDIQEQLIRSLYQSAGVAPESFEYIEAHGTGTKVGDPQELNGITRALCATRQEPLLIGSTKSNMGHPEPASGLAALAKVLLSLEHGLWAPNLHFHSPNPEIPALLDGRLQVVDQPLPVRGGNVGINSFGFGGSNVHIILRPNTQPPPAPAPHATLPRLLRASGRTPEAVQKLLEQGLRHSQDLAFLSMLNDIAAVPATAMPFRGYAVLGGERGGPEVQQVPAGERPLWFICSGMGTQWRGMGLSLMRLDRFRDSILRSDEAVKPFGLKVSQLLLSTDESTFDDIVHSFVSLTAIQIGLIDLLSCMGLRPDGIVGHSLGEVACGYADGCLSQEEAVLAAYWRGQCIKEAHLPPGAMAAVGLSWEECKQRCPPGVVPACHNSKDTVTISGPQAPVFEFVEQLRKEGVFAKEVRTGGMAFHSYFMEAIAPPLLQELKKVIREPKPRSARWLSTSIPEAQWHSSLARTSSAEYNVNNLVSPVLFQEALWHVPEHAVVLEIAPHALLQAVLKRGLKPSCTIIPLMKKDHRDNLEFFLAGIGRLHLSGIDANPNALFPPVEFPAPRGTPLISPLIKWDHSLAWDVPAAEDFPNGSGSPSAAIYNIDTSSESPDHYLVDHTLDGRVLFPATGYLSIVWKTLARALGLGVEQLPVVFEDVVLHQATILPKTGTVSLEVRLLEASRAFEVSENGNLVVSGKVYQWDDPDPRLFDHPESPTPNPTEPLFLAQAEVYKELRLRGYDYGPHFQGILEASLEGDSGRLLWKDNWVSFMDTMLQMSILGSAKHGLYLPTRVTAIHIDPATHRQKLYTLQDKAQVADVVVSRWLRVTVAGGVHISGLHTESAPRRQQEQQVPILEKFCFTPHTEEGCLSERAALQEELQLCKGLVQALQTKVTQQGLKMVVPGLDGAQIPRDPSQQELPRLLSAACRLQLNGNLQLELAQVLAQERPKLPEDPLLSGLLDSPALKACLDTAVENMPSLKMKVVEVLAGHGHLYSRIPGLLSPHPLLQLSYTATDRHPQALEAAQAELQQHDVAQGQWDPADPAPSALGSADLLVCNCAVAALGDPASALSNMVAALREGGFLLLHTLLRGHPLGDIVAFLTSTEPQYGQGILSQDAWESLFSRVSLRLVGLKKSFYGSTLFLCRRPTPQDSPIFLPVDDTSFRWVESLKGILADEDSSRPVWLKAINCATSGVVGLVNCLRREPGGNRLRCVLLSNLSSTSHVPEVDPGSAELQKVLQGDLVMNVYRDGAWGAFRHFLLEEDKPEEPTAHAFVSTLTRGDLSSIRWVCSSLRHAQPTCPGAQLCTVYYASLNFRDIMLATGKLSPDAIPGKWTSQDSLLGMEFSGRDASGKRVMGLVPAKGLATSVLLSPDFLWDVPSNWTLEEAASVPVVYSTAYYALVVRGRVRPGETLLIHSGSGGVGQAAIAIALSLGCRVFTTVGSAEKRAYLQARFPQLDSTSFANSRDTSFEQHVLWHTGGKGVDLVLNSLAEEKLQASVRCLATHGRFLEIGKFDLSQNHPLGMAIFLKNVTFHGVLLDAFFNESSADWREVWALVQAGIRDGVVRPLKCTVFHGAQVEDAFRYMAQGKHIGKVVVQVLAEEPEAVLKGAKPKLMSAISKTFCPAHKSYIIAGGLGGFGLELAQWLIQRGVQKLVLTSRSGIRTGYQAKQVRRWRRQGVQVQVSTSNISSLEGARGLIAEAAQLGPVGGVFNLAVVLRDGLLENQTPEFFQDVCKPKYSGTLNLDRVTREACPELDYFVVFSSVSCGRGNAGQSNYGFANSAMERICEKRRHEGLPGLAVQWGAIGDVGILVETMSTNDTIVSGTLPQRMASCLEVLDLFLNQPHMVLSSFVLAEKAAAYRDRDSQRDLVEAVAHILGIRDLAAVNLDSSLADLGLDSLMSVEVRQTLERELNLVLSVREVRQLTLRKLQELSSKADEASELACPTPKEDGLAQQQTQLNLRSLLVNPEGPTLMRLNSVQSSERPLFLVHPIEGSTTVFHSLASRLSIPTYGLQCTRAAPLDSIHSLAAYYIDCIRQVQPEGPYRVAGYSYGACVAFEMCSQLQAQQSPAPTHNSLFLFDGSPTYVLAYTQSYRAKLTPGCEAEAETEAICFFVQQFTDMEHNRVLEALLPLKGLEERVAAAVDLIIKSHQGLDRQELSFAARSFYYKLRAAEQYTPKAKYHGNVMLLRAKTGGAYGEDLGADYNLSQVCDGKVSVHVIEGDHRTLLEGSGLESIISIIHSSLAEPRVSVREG

CNC(=O)Oc1cccc2ccccc12
active: [5] 19.3 nM
not listed: [15] | [16] | [17] | [18] | [19] | [20]
inactive: all other assays above

CC1(C)CON(Cc2ccccc2Cl)C1=O
active: [10] 50 µM
not listed: [12] | [14] | [17] | [18] | [19] | [20]
inactive: all other assays above

CCCC(=NOCC)C1=C(O)CC(CC(C)SCC)CC1=O (centres undefined)
active: [16] 554 nM | [10] 73.9 µM
not listed: [12] | [14] | [19] | [20]
inactive: all other assays above

COP(=S)(OC)SCn1nnc2ccccc2c1=O
active: [2] 2.27 µM | [10] 50 µM
not listed: [14] | [17] | [18]
inactive: all other assays above

CCN(CC)C(=O)C(C)Oc1cccc2ccccc12 (centres undefined)
active: [8] 81.2 µM | [9] 82.9 µM | [10] 36.9 µM
not listed: [12] | [17] | [18] | [19] | [20]
inactive: all other assays above

CC(C)NC(=O)N1CC(=O)N(c2cc(Cl)cc(Cl)c2)C1=O
active: [1] 10.3 µM | [2] 19 µM | [4] 16.2 µM | [7] 23.8 µM | [8] 13.3 µM | [9] 17 µM | [10] 5.2 µM | [11] 20.2 µM | [14] 7.56 µM
inactive: [3] | [5] | [6] | [13]

CCCCC(C#N)(Cn1cncn1)c1ccc(Cl)cc1 (centres undefined)
active: [1] 7.87 µM | [2] 4.02 µM | [18] 832 nM | [4] 22.1 µM | [6] 50 µM | [10] 27.1 µM
not listed: [12] | [15] | [16] | [19] | [20]
inactive: all other assays above

Cc1c(COC(=O)[C@@H]2[C@H](/C=C(\Cl)C(F)(F)F)C2(C)C)cccc1-c1ccccc1
active: [10] 33.6 µM
not listed: [12] | [17] | [18] | [19] | [20]
inactive: all other assays above

From PubChem BioAssay (EPA / NIEHS)
